This is a sample that favours compounds with a hit; in the whole collection about 10% have one here.
p97 inhibitor – human p97 ATPase inhibition | P55072 | recombinant p97 ATPase, Kinase-Glo ATP luminescence, 3 h | inhibition, % at 8 µM | 220,000 compounds, 0.42% hits; in the data active means inhibition above about 15%;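 further: 0% = DMSO vehicle and 100% = wells lacking enzyme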
Target sequence (P55072 whole entry, looked up): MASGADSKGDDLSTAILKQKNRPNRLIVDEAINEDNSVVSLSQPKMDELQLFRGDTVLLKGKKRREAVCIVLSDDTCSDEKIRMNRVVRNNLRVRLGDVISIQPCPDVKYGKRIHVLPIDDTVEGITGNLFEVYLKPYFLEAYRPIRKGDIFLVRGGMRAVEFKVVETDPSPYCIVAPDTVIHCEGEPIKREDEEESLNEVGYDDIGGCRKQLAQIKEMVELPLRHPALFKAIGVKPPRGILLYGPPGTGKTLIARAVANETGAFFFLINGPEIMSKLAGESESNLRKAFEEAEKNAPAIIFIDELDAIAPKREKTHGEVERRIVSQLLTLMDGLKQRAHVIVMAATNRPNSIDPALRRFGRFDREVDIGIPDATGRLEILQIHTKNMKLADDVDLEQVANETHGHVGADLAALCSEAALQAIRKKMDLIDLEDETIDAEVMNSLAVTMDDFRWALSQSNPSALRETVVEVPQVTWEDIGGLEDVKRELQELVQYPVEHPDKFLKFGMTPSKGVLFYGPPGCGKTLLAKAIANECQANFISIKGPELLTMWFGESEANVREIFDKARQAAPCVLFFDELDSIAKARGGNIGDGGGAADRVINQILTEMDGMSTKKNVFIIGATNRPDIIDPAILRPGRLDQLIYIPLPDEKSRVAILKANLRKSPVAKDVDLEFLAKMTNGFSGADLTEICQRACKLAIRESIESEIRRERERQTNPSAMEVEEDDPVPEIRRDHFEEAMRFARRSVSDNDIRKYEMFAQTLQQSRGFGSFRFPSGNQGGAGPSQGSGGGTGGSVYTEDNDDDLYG
ROMK primary – modulates human ROMK potassium channel activity; P48048; Tet-inducible ROMK, thallium flux fluorescence; actives lie on both sides; B-score at 10 µM; 130,000 compounds, 2% hits; AID 1918;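 active means signal ratio slope over the read window, or its plate-corrected B-score, at least 3 SD from the plate mean, either direction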;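 further: B-score of the F/F0 ratio slope over 7 to 12 s after thallium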
L major viab – inhibitors of Leishmania major promastigote growth; AID 1063; Leishmania major promastigotes, resazurin fluorescence viability; 200,000 compounds, 9% hits; inhibition, % at 10 µM; in the data active means inhibition above about 50%;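 further: promastigotes grown with compound for 44 hours at 28 °C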
Insulin prom inh – TRM-6 insulin promoter activity inhibition | TRM-6 cells (human fetal islet line), insulin promoter-eGFP reporter, imaging; reporter expression induced with tamoxifen | inhibition, % at 2 µM | 130,000 compounds, 0.9% hits | AID 1273;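 active means inhibition above the mean plus 3 SD, with well images judged a real hit on visual review, cut at about 60% in these data, passing the limit was not always enough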
HCT116 PTEN-null – suppresses growth of cells with PTEN deletion | HCT116 PTEN-null viability, CellTiter-Glo, 60 h; hits give low values | AID 827 | 140,000 compounds, 1.2% hits | viability, % at 10 µM;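 active means viability at or below a set limit, 4 SD under the median of all tested compounds, cut at about 3.7% in these data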;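 further: PTEN knockout HCT116 line with beta catenin targeted HCT116 as companion control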
HCT116 bCat-KO – beta-catenin-lacking colon tumor cell growth suppression | AID 818 | viability, % at 10 µM | 140,000 compounds, 1.5% hits | HCT116 beta-catenin knockout viability, CellTiter-Glo, 60 h; hits give low values;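 active means viability at or under a set limit, the compound median less 4 SD, cut at about 6% in these data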;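 further: 0% = Hyamine 1622 control at 20 µM and 100% = untreated cell control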
An asterisk follows results filed as active; · = no result given.

SMILES	p97 inhibitor	ROMK primary	L major viab	Insulin prom inh	HCT116 PTEN-null	HCT116 bCat-KO
COc1cc(NC(=O)C2CCCCC2)c(OC)cc1NC(=O)CN1CCCCC1	-6	-0.96	24	·	111	112
CCCN(CCC)CCCNC(=O)c1cc2cc3ccc(OC)cc3nc2o1	-6	·	96*	-9	42	58
Cc1onc(-c2c(Cl)cccc2Cl)c1C(=O)N1CCN(c2ccccc2)CC1	-1	0.98	96*	-15	·	·
Cc1ccccc1Cn1c(=N)n(CC(=O)c2ccco2)c2ccccc21	6	·	86*	·	50	48
C=CCn1c(COc2cccc(C)c2)nnc1SCn1nnc2ccccc2c1=O	2	-1.5	8	-27	96	86
COc1ccc(C2=NOC(C(=O)N(C)Cc3ccccc3)C2)cc1 (stereo unspecified)	-3	-0.2	3	·	·	·
CCCOc1ccc(N2C(=O)C3ON(c4ccccc4)C(CCC)C3C2=O)cc1 (stereo unspecified)	2	1.7	-8	-19	108	93
CCO[C@H]1OC(C(=O)N2CCOCC2)=C[C@@H](C)[C@@H]1CCCO	-2	·	-5	·	·	·
O=C(Cc1ccccc1)N/N=C/c1ccc([N+](=O)[O-])s1	-2	-0.13	101*	·	1.0*	1.4*
O=C1NC(Cc2c[nH]c3ccccc23)C(=O)N1Cc1cccc2ccccc12 (stereo unspecified)	0	·	34	·	76	84
O=c1c2cc3c(=O)n(-c4ccccc4O)c(=O)c3cc2c(=O)n1-c1ccccc1O	2	0.79	-2	·	·	·
O=c1[nH]c(SCc2ccccc2)nc2[nH]ncc12	2	-1.2	-5	·	·	·
COc1ccccc1NC(=O)Cc1nnc(SCC(=O)Nc2ccccc2F)n1C	-3	1.1	-10	0	·	·
Nc1nc(=S)c2ncn(C3CCCC3)c2[nH]1	8	·	·	·	·	·
COc1ccc(C(=O)/C=C/C(=O)N(CC(=O)NC2CCCCC2)Cc2cccs2)c(O)c1	1	-0.14	31	·	·	·
CCN(CC)CCCNC(=O)c1cc(-c2ccc(O)cc2)on1	2	·	-7	·	93	90
CCOC(=O)CN1C(=O)N[C@@H](c2ccccc2)C(C(C)=O)=C1C	-5	0.9	3	60*	92	97
O=C(c1ncc[nH]1)c1cccs1	1	·	·	·	·	·
c1ccc(Oc2cc(-c3ccccc3)ncn2)cc1	-1	·	-8	-57	95	98
COc1ccc(NC(=O)c2cc(S(=O)(=O)N(Cc3ccccc3)c3ccccc3)ccc2Cl)cn1	1	·	94*	-12	64	67
Cc1cc(C=C2C(=O)c3ccccc3C2=O)c(C)n1-c1cccc(C(=O)O)c1	6	-0.42	-5	-21	·	·
O=C(/C=C/c1ccccc1)Oc1cccc2cccnc12	5	·	·	·	·	·
Cc1cc(O)c(/C=N/Nc2ccc(F)cc2)c(=O)o1	-4	-0.05	70*	·	·	·
CC(O)CNCCCOc1ccc(Cl)cc1C(C)(C)C (stereo unspecified)	-3	-3.1	72*	·	·	·
COc1ccc(NC(=O)c2cccc(S(=O)(=O)N(C)c3ccccc3)c2)cn1	-2	-0.34	72*	-54	73	75
SMILES	p97 inhibitor	ROMK primary	L major viab	Insulin prom inh	HCT116 PTEN-null	HCT116 bCat-KO
Cc1cc(C)c(CSc2ncc(-c3ccc([N+](=O)[O-])cc3)[nH]2)c(C)c1	0	·	97*	0	30	63
CCOc1cccc(OCCCCN2CCCCC2)c1	-7	·	97*	·	95	94
CCOC(=O)c1c(NC(=S)Nc2ccccc2)sc2c1CCCCC2	3	-0.35	-8	0	87	90
CCc1ccccc1N1C[C@@]23C=C[C@@H](O2)C(C(=O)OCC(C)C)[C@H]3C1=O (stereo partly specified)	1	0.0027	-4	·	95	103
CC1=C(C(=O)Nc2ccccc2)C(c2ccc(Cl)cc2)n2c(s/c(=C/c3cccc(OCC(=O)O)c3)c2=O)=N1 (stereo unspecified)	4	0.91	5	·	·	·
CCN(C(=O)CN(C)Cc1cccc(Cl)c1Cl)c1c(N)n(Cc2ccccc2)c(=O)[nH]c1=O	-6	·	-3	·	80	81
COc1cccc(OC)c1OCCN(C)C	6	0.25	1	70*	94	99
CNC(=S)NC1(C)CCS(=O)(=O)C1 (stereo unspecified)	3	·	·	·	·	·
COc1cc(/C=C(\C#N)c2nc(-c3cc4ccccc4oc3=O)cs2)ccc1O	6	-0.49	61*	·	36	25
CCOC(=O)c1cc(NC(=O)c2ccccc2)c(=O)n2c1oc1ccccc12	2	·	-1	·	·	·
COc1ccc2cc3cc(C(=O)Nc4ccc5c(c4)OCO5)oc3nc2c1	-2	·	100*	16	63	59
Cc1ccc(-c2ccc(/C=C/C(=O)c3ccccc3)o2)cc1	5	·	89*	-43	86	87
CCc1ccc(OCC(O)CN2CCN(c3ccccc3)CC2)cc1 (stereo unspecified)	-6	·	94*	·	96	89
O=C(NN1CCOCC1)c1ccc(Cl)s1	-8	-0.67	-3	·	·	·
O=C(O)c1cccc(N2C(=O)/C(=C/c3ccc(SCc4ccc(Cl)cc4)o3)SC2=S)c1	6	-4.2*	14	·	·	·
COc1cccc(NC(=O)C(Sc2nnc(-c3ccncc3)n2-c2ccc(Cl)cc2)c2ccccc2)c1 (stereo unspecified)	-4	-0.31	53*	-13	25	32
CNC(=S)N(Cc1cc2ccc(OC)cc2[nH]c1=O)CC1CCCO1 (stereo unspecified)	3	0.024	-3	11	·	·
CC[C@@H]1C=C(C)C[C@H](C)C[C@H](OC)[C@H]2O[C@@](O)(C(=O)C(=O)N3CCCC[C@H]3C(=O)O[C@H](/C(C)=C/[C@@H]3CC[C@@H](O)[C@H](OC)C3)[C@H](C)[C@@H](O)CC1=O)[C@H](C)C[C@@H]2OC	-4	-3.6*	90*	-32	68	70
CC1(C)CC(=O)C(C=Nc2ccccc2C(=O)O)=C(O)C1	2	·	3	-27	93	102
NC1=NC(=O)/C(=C\c2ccsc2)S1	4	·	-6	·	·	·
CC(=O)c1sc2nc(-c3cccs3)ccc2c1N	1	-1.7	-8	-25	87	89
CC(C)N(C(=O)CSc1nnc(NC(=O)Cc2cccs2)s1)C(C)C	-1	-0.00082	-14	·	·	·
CCCCOC(=O)Nc1ccc(S(=O)(=O)Nn2cnnc2)cc1	-1	0.52	0	0	93	106
COc1ccc(NC(=S)NNC(=O)CCn2cc([N+](=O)[O-])cn2)cc1	3	0.44	2	88*	·	·
COc1ccccc1NS(=O)(=O)c1ccc(C)c(NC(=O)c2ccc(S(=O)(=O)N3CCCCCC3)cc2)c1	-5	-0.026	97*	14	70	67
CC(C)NC(=O)C1CCN(C2CCN(Cc3nc4ccccc4s3)CC2)CC1	1	0.026	86*	·	·	·
CC(C)=CCN1CCN(Cc2cnc(-c3ccccc3)s2)CC1CCO (stereo unspecified)	-3	-0.021	27	·	·	·

Compound activity from PubChem BioAssay.
